The supplement of paper PMC11417369
Over roughly 25,000 sequences, “ln(normalized median fluorescence intensity)” has its median near 9.3; the highest 2% begin near 10. For the sample, the highest values were picked, then their nearest neighbours and some sequences at random.

Each sequence was assayed on PF3D7_0420300 AP2 domain 1 (GST-tagged) (assay: gcPBM binding intensity (ln(normalized median fluorescence intensity)); higher = stronger DNA binding).
Method in brief: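 An Agilent 4 × 180k array of primer-extended double-stranded 36-bp intergenic genomic probes, with negative controls, was incubated for 1 h with GST-tagged P. falciparum DNA-binding domains expressed in E. coli. Alexa488 anti-GST antibody detected bound protein, scanned at 488 nm. Binding intensity is the highest Masliner-normalised natural-log median intensity across replicate spots of either probe orientation.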

Row | Sequence | gcPBM binding intensity (ln)
1 | AGTATAAATAAATCATAAACATATATATATATATAT [GTGCAC_negctrl_site356] | 9.2
2 | TTTTATATATTATATACACACATATATATATATATA [CACACA_site2999] | 9.29
3 | AAAAATTTGGCATACACACACACACCCACACCCACA [CACACA_site587] | 10.2
4 | GGACATTTTTATAAGGTGCACGGTTTTGATATTACT [GTGCAC_site9892] | 9.46
5 | TGTTCTTTGTTCAGCGCATGTAAAATAAAATAAAAT [TGCATGCA_site629] | 9.04
6 | ATAATAATATAAAAATGTACATATATTTATAATTGT [XGTACX_site3429] | 9.23
7 | AATAAACATAAATACACACACAAAAAAAAAAACATA [CACACA_site4396] | 10.3
8 | TATTTTATTATACCAAGTACAAAATTTAAATATGAA [XGTACX_site5478] | 8.99
9 | TATGTGAATATAATCACACACAATACGGAAAGAGAC [CACACA_site7311] | 10.2
10 | TTATATATAATATATACACACACATGTATATATAAA [CACACA_site8603] | 9.45
11 | CGTGGGAGCAGACACACACACACACCCATATATATA [CACACA_site334] | 10.1
12 | AAAAAATCAAAACACACACACACACTAGAAAAAAAA [CACACA_site4909] | 10.3
13 | TATGAACACAGACACACACACAAAAAAAAAAAAAAA [CACACA_site7037] | 9.27
14 | ATTTAATACAAATACACACACAAATAAATACAGATA [CACACA_site5956] | 10.2
15 | CAAACCCACCAACACACACACACAAAAATGATTAAA [CACACA_site2432] | 9.82
16 | ATTCACTAAAAAATTGCATGCAATAAATTTTTTTTT [TGCATGCA_site962] | 8.91
17 | AAAATTCATAAATACACACACGCACATATATATATA [CACACA_site4227] | 9.88
18 | TAATTTTTTTAAAAGCGTACATTTAAAAAAAAATAT [XGTACX_site2736] | 8.76
19 | TATATATTATATATATGTACTTATTCATATATATAA [XGTACX_site3860] | 9.06

Row | Sequence | gcPBM binding intensity (ln)
20 | AAGAGAAATGGGCACACACACACATATTATATATAT [CACACA_site1531] | 10.1
21 | AATATATACATACATACATGCACATATATATATATA [TGCATGCA_site393] | 9.36
22 | TATATATAGAAACACACACACACATATATATATATA [CACACA_site4116] | 9.96
23 | AAGCATACATCAAGCACACACACACCCACAGAGACA [CACACA_site4362] | 9.89
24 | ATTACATTTTTGTTTTGTACATATATTTTATAAACA [XGTACX_site494] | 9.34
25 | AATAAAAAGTAATAATAACGTATAATTTATTATACT [TGCATGCA_negctrl_site414] | 9.14
26 | TACAGACATAGACACACACACACGCATAAAAAAAAA [CACACA_site6820] | 10.1
27 | AAAAAAAAAAAAAAATGTACATTATACACATTATAT [XGTACX_site6824] | 9.28
28 | AAAGCACCCAGGCACACACACAAAGGAAAAGAAAAA [CACACA_site232] | 9.83
29 | TATATATGTAGACGTTGTACTTTTTTGTAAGTTTAA [XGTACX_site5638] | 9.13
30 | AAAATTAAAAATAACACACACATATTTATATTTATA [CACACA_site7329] | 9.75
31 | AAAGAAATAAGGTGCACACATATACAGATATATATA [CACACA_site4399] | 9.66
32 | AAAATATAATATAATGCACACATAAACAAAAAAAAA [CACACA_site8161] | 9.78
33 | AAAATACACGCATACACACACACACGCGCACATATA [CACACA_site6448] | 10.3
34 | ATGTACCTATTTCATACACACACACCCACAAACAAA [CACACA_site8232] | 10
35 | TATGCACCCAGACACACACACACAACTAAAAAATAA [CACACA_site2567] | 9.96
36 | TGTATTAATAAAAATACACACATCATATTATAGAAA [CACACA_site7629] | 9.49
37 | AATATTTCTATATGAACATGCAATGTATCTTTTTAT [TGCATGCA_site738] | 9.13
38 | ACCTACATAACATACACACGCATATATATAATTTTA [CACACA_site2847] | 9.64

Row | Sequence | gcPBM binding intensity (ln)
39 | GTATTCTACAGACACATACACACATATATATATATA [CACACA_site3427] | 9.7
40 | TACACCCATGGACACACACACACGCATAAAAAAAAA [CACACA_site4933] | 9.93
41 | TATACATATATATACACACACACATATATATATATA [CACACA_site1299] | 9.95
42 | TTAAACGTACATAATACACACACATGTAGACATATA [CACACA_site8635] | 9.79
43 | AAAAAAATATATTCCTAATTTATGATTAAAAGGAAT [CACACA_negctrl_site751] | 8.98
44 | CACAAAAATAAACACACACACATATATATATATATA [CACACA_site4704] | 9.75
45 | TATAAAAGGAAACACACACACATATATATATATATA [CACACA_site939] | 9.74
46 | TTAATATATTAAATCTTACACACTAAAAAATATGTA [CACACA_site307] | 9.16
47 | AAACAAATAAAATTTATTAAAAAGGTCATATTATTA [CACACA_negctrl_site85] | 9.12
48 | AAATTCCACGAACACACACACATATAAATAAATAAA [CACACA_site6697] | 9.97
49 | CAACAAAAGAAACACACACACACAAACACAAAAAAA [CACACA_site3389] | 10
50 | TATTTTATTTTTTTATGTACACAAAAAAAAAAAAAA [XGTACX_site945] | 8.63
51 | ATACATATATATATATGTACATATATTTATATTTAT [XGTACX_site3155] | 9.21
52 | CGCACTAAAAAACACACACACACACCCATATATATA [CACACA_site4152] | 10.3
53 | AAAAAAAAAAGACACACACACACACTAATACATACA [CACACA_site6473] | 10.2
54 | GTACCTATTTCATACACACACACACCCAAACAAACA [CACACA_site976] | 10.3
55 | TATATACGCAAACACACACACACATACACCCACATA [CACACA_site1724] | 10.2
56 | AATAAAAACAAACAAAAAAACAAATAAATAAATAAA [CACACA_negctrl_site483] | 9.65
57 | CCTTTATATTATAAAAGTACATAATATTTTATAAGT [XGTACX_site1629] | 8.96
